Mtb BioA inh – inhibitors of Mycobacterium tuberculosis BioA enzyme; purified M. tuberculosis BioA enzyme, plate reader; inhibition, % at 9.99 µM; hit rate 0.096% among 360,000; AID 602481; in the data active = inhibition above about 40%
FBA Mtb inh – inhibitors of M. tuberculosis fructose-bisphosphate aldolase; AID 588726; inhibition, % at 1 µM; hit rate 2.3% among 360,000; purified M. tuberculosis FBA, fluorescence read-out; in the data active = inhibition above about 27%;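 also: 0% = vehicle and 100% = reference inhibitor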
Target sequence (P9WQA3 whole entry, looked up): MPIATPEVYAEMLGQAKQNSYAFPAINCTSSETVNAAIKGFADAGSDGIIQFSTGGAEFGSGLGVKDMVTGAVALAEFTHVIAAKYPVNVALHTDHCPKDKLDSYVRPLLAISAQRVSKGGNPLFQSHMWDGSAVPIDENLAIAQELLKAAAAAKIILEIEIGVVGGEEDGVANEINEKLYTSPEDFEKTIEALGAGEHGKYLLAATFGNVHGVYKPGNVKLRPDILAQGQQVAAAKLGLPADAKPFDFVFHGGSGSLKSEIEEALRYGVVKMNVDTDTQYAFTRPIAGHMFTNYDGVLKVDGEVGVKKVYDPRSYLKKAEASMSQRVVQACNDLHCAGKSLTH
GDH-TPI inh – counter-screen for M. tuberculosis FBA inhibitors: GDH-TPI coupled enzymes. AID 588335. hit rate 1.2% among 360,000. GDH-TPI coupled enzyme counterscreen, NADH absorbance. inhibition, % at 4.8 µM; in the data active = inhibition above about 30%;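 also: 0% = DMSO wells and 100% = wells lacking the enzyme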
3CLpro inhibitor – SARS-CoV 3CLpro protease inhibition. P0C6X7. AID 1706. hit rate 0.14% among 290,000. inhibition, % at 6 µM. recombinant SARS-CoV 3CLpro, quenched FRET peptide cleavage; in the data active = inhibition above about 12%
FadD28 binding – blocks FadD28 binding to the bisubstrate probe | inhibition, % at 12.5 µM | fluorescence polarization | hit rate 0.22% among 360,000; in the data active = inhibition above about 8.5%, passing the limit was not always enough
* = called active by the depositor; . = no result shown; + = active, no number. The list is not random: actives were taken first. Their share in the collection is about 3.1%.

SMILES | Mtb BioA inh | FBA Mtb inh | GDH-TPI inh | 3CLpro inhibitor | FadD28 binding
CN1c2ccc(-c3cccc(C#N)c3)cc2[C@@H]2[C@@H](CCN2C(=O)Cc2ccccn2)[C@@H]1CO | 1.0 | . | . | . | .
O=C(CSc1ccccc1)N1CCN(c2ccccn2)CC1 | . | 6.0 | -2.7 | 1.5 | 0.2
O=C(/C=C/c1cccs1)c1ccc(NC(=O)c2cccc(Br)c2)cc1 | -1.8 | -0.7 | 40.4* | 0.5 | 1.0
CO[C@@H]1CC[C@H]2CCOc3c(C#N)cccc3C(=O)N(C)CC3(CCCCC3)CC(=O)N(C)C[C@H]1O2 | -1.4 | . | . | . | .
CC(Oc1ccc(Cl)cc1)C(=O)Nc1ccc(S(=O)(=O)Nc2nccs2)cc1 (configuration not stated) | 1.1 | 106.9* | 3.0 | 1.1 | -0.4
Cn1cnc2c(N/N=C/c3cccs3)ncnc21 | -0.8 | -1.8 | 39.1* | 0.1 | -2.4
Cc1ccc(S(=O)(=O)N[C@@H]2CC[C@H](CC(=O)NCc3ccc(Cl)c(Cl)c3)O[C@H]2CO)cc1 | 0.2 | . | . | . | .
CCc1ccc2c(c1)c(N=NC1=NC(=O)CS1)c(O)n2CC | 0.1 | -7.9 | 31.0* | 6.8 | -0.2
C[C@@H]1CN([C@@H](C)CO)C(=O)Cc2cc(NC(=O)c3ccncc3)ccc2O[C@@H]1CN(C)S(=O)(=O)c1ccccc1 | -4.4 | . | . | . | .
COc1ccccc1/C=C/c1nc(C#N)c(N(C)C)o1 | 0.2 | + | 8.9 | -5.5 | -1.7
O=C1CSC(=S)N1/N=C/c1cccnc1 | -1.3 | -4.3 | 57.2* | 5.0 | -1.1
O=C(/C=C/c1cccc([N+](=O)[O-])c1)N1CCOCC1 | . | -3.3 | 3.8 | 1.0 | -0.3
CCN(CC)c1ccc(NC2CC(=O)N(CCc3ccc(OC)cc3)C2=O)cc1 (configuration not stated) | -1.4 | 2.3 | -2.4 | -0.2 | 8.7*
COc1ccc(/C=N/NC(=O)c2cccc([N+](=O)[O-])c2)c2ccccc12 | -0.9 | 3.0 | -0.7 | 1.1 | -3.3
Cc1cccc(S(=O)(=O)C(C#N)c2nc3ccccc3nc2N2CCCC2)c1 (configuration not stated) | -0.9 | 74.4* | 6.7 | -5.5 | -6.3
O=C(CN1C(=O)NC2(CCCC2)C1=O)Oc1ccc2ccc(=O)oc2c1 | -0.1 | . | 26.5 | . | 0.8
O=C(O)c1ccc(-c2ccc(/C=C3\NC(=O)N(Cc4ccc(Cl)cc4)C3=O)o2)cc1Cl | 2.3 | 6.1 | 21.1 | -1.6 | 16.5*
O=C(C[C@H]1C[C@H](C(=O)N2CCOCC2)[C@@]2(CCC3CCCC3)c3[nH]c4cc(-c5ccco5)ccc4c3CCN2C1=O)NCCN1CCOCC1 | -2.4 | 40.5* | 12.5 | . | -0.9
COc1ccc(-c2ccc3c(c2)CNCc2cnnn2-3)cc1 | 4.5 | 114.6* | . | . | -4.9
Cc1c(C)n(C)c2ccc(C(=O)NCc3cccs3)cc12 | 0.4 | 4.2 | 2.4 | -2.7 | 12.2*
CCCNC(=O)N1C[C@H]2[C@@H](c3ccccc31)[C@@H](CO)N2C(=O)c1ccncc1 | -0.6 | . | . | . | .
Cc1ccc(S(=O)(=O)N[C@@H]2CC[C@@H](CC(=O)NC3CCCCC3)O[C@H]2CO)cc1 | 0.7 | . | . | . | .
O=C(Nc1cccc(Cl)c1)N[C@H]1CC[C@@H](CCNC(=O)C2CCCC2)O[C@H]1CO | -1.9 | . | . | . | .
COC(=O)C[C@@H]1C[C@@H]2c3cc(NC(=O)CC4CC4)ccc3O[C@@H]2[C@@H](CO)O1 | -1.0 | . | . | . | .
N#Cc1c(N)n(CCNC(=O)c2cccs2)c2nc3ccccc3nc12 | -0.3 | + | 8.8 | 0.4 | -0.4
SMILES | Mtb BioA inh | FBA Mtb inh | GDH-TPI inh | 3CLpro inhibitor | FadD28 binding
COc1ccc(-c2ccc3c(c2)c(C#Cc2ccsc2)c(-c2cc(OC)cc(OC)c2)n3C)cc1 | -0.9 | 5.2 | 11.4 | . | -2.0
Cn1c(=O)c2[nH]c(-c3ccc(S(=O)(=O)O)cc3)nc2n(C)c1=O | 2.7 | . | 42.0* | . | -0.7
C[C@H]1CN([C@@H](C)CO)S(=O)(=O)c2ccc(-c3ccccc3F)cc2O[C@H]1CN(C)Cc1cccnc1 | -0.5 | . | . | . | .
O=C(Nc1nc2ccc(S(=O)(=O)N3CCCC3)cc2s1)c1ccco1 | . | 19.9 | 39.0* | 2.8 | 1.2
Cc1ccc(CNC(=O)COc2cc(O)c3c(c2)OC(C)(C)CC3=O)cc1 | -0.5 | 1.7 | 2.0 | 6.9 | 1.5
C[C@@H]1CCCCO[C@H](CN(C)Cc2ccc(C(=O)O)cc2)[C@H](C)CN([C@@H](C)CO)C(=O)c2cc(NS(=O)(=O)c3cn(C)cn3)ccc2O1 | 0.6 | . | . | . | .
CCn1c(CSc2nnc(-c3cccnc3)n2-c2ccccc2C)nc2cc(C(=O)O)ccc21 | . | . | . | -9.7 | .
CCCC(=O)Nc1ccc2c(c1)C(=O)N(C)[C@@H]1CC[C@H](CC(=O)NCC3CC3)O[C@@H]1CO2 | -1.5 | . | . | . | .
O=C(NCC(F)(F)F)[C@@H]1[C@@H](CO)[C@@H]2Cn3c(cccc3=O)[C@H]1N2C(=O)C1CCC1 | -0.8 | . | . | . | .
C[C@H]1CN([C@@H](C)CO)C(=O)Cc2cc(NS(=O)(=O)c3ccc(F)cc3)ccc2O[C@@H]1CN(C)S(C)(=O)=O | -1.9 | . | . | . | .
CCOC(=O)CCc1c(C)c2ccc(OCC(=O)N3CCOCC3)c(C)c2oc1=O | 2.8 | 145.8* | 23.9 | -5.1 | -1.0
CO[C@@H]1CN(C)C(=O)c2cc(NC(=O)C3CCCC3)ccc2OC[C@H](C)N(C)C[C@H]1C | -2.6 | . | . | . | .
CCN1CCN(c2nc(N)c([N+](=O)[O-])c(Nc3cccc(C)c3)n2)CC1 | 1.2 | 0.7 | 34.9* | -2.4 | -1.7
O=C(/C=C\Nc1ccccn1)c1ccc(Cl)cc1 | -0.9 | 1.1 | 31.5* | 4.2 | -1.7
COc1ccc(-c2n[nH]c3c2C(c2ccc(OC)c(OC)c2)N(c2ccccc2)C3=O)cc1 (configuration not stated) | 65.3* | 0.3 | -9.8 | 7.8 | -6.2
CCOc1ccc(C(=O)N/N=C/c2ccc(-c3ccc(S(=O)(=O)Nc4ncccn4)cc3)o2)cc1 | . | 25.7 | 35.3* | 0.6 | -8.8
CCc1cccc2c(C(=O)CSc3nncn3-c3ccc(OC)cc3)c[nH]c12 | . | -3.8 | 13.1 | 2.3 | 13.7*
COc1cccc(/C=N/NC(=O)c2ccc3nc[nH]c3c2)c1 | . | -1.2 | 11.6 | -2.1 | -3.3
Cn1c(=O)c(NCCc2ccccc2)c2c3c(cccc31)C(=O)c1ccccc1-2 | -74.0 | -7.2 | 11.2 | -93.2 | 93.0*
CCNC(=O)C[C@H]1C=C[C@@H](NC(=O)C2CC2)[C@@H](CO)O1 | -2.7 | . | . | . | .
O=C(O)[C@H]1[C@H](CO)[C@H]2Cn3c(ccc(-c4ccccc4F)c3=O)[C@H]2N1C(=O)c1cnccn1 | -1.4 | . | . | . | .
C[C@@H]1CCCCO[C@@H](CN(C)S(=O)(=O)c2ccc(F)cc2)[C@H](C)CN([C@@H](C)CO)C(=O)c2cc(NC(=O)C3CCCCC3)ccc2O1 | -1.1 | . | . | . | .
C[C@@H]1CN([C@H](C)CO)C(=O)c2cccc(N(C)C)c2O[C@H]1CN(C)C(=O)Nc1ccc(C(F)(F)F)cc1 | 2.4 | . | . | . | .
O=C(NNC(=S)NCc1ccco1)c1ccc(Cl)s1 | . | -1.7 | 31.0* | -7.4 | 3.0
Cc1c(/C=C/C(=O)c2ccc(O)cc2)cnn1C | 0.0 | 1.9 | 38.5* | 0.9 | -1.9
COc1cc(/C=C/C(=O)N2CCCN(C(=O)/C=C/c3cc(OC)c(OC)c(OC)c3)CC2)cc(OC)c1OC | . | 1.9 | 24.1 | 4.2 | 0.3

From PubChem
